# Reference: the supplement of paper PMC13380429
# Tests used:
# [1] = tested on: Vero E6 infected with SARS-CoV-2; assay: morphology score (similarity to uninfected cells); higher = more like uninfected cells; details: 24 h
# [2] = tested on: Vero E6 infected with SARS-CoV-2; assay: SARS-CoV-2 infection rate relative to infected DMSO; higher = more infection, active = 60 or less; details: 24 h
Compound,morphology score [1],SARS-CoV-2 infection rate [2]
CC[N+](CC)(CC)CC(=O)Nc1c(C)cccc1C (10 µM),0.0409,104% (inactive)
COc1cc2ncnc(Nc3cccc(Cl)c3F)c2cc1OC(=O)N1CCN(C)C[C@H]1C (10 µM),-0.178,114% (inactive)
CC1(C)CCC(C)(C)c2cc(Cn3cccn3)c(/C=C/c3ccc(C(=O)O)cc3)cc21 [palovarotene] (10 µM),-0.127,108% (inactive)
CCCC(=O)Nc1cccc(NC(=O)c2ccccc2Br)c1 (10 µM),-0.131,110% (inactive)
CCN1CCN(c2cc3c(cc2F)c(=O)c(C(=O)O)cn3C2CC2)CC1 [enrofloxacin] (10 µM),0.0599,112% (inactive)
CNC(=O)c1cccc(NC(=O)N2CCC(Oc3ccccc3Cl)CC2)c1 (10 µM),-0.102,114% (inactive)
C[C@H](NC(=O)Cc1cc(F)cc(F)c1)C(=O)N[C@@H]1C(=O)N(C)c2ccccc2-c2ccccc21 (10 µM),0.18,119% (inactive)
CCN1CCCC1CNC(=O)c1cc(S(N)(=O)=O)ccc1OC (centres undefined) [sulpiride] (10 µM),-0.0261,105% (inactive)
O=C1CCC2CCC(=O)N12 [rolziracetam] (10 µM),-0.0425,106% (inactive)
N#Cc1ccccc1-c1cc(-c2ccccn2)cn(-c2ccccc2)c1=O [Perampanel] (10 µM),0.11,90.5% (inactive)
CC(C(=O)O)c1ccc(C(=O)c2cccs2)cc1 (centres undefined) [suprofen] (10 µM),0.123,108% (inactive)
CN1C(=O)N[C@H](Cc2c[nH]c3c(Cl)cccc23)C1=O [necrostatin-2] (10 µM),0.131,95% (inactive)
CO[C@]12C[C@@H](COC(=O)c3cncc(Br)c3)CN(C)[C@@H]1Cc1cn(C)c3cccc2c13 [nicergoline] (10 µM),0.275,81% (inactive)
c1ccc(C2CN3CCSC3=N2)cc1 (centres undefined) [tetramisole] (10 µM),0.191,104% (inactive)
S=P(N1CC1)(N1CC1)N1CC1 [thiotepa] (10 µM),0.127,96% (inactive)
Nc1ncn([C@H]2C[C@H](O)[C@@H](CO)O2)c(=O)n1 [decitabine] (10 µM),0.0186,104% (inactive)
Nc1ccc(C(=O)O)cc1 [potassium-p-aminobenzoate] (10 µM),-0.112,108% (inactive)
Cc1noc(NS(=O)(=O)c2cccc3c(N(C)C)cccc23)c1C (10 µM),0.115,95.5% (inactive)
CCN(CC)CC#CCOC(=O)C(O)(c1ccccc1)C1CCCCC1 (centres undefined) [oxybutynin] (10 µM),0.299,98% (inactive)
Cc1cc(/C=C/c2ccc3cc(N(C)C)ccc3[n+]2C)c(C)n1-c1ccccc1 [pyrvinium-pamoate] (10 µM),-0.0751,113% (inactive)
CCn1c(=O)c(-c2cc[nH]n2)cc2c(C)nc(N)nc21 [voxtalisib] (0.833333 µM),0.00591,109% (inactive)

Compound,morphology score [1],SARS-CoV-2 infection rate [2]
CC(C)(Oc1ccc(C2CC2(Cl)Cl)cc1)C(=O)O (centres undefined) [ciprofibrate] (10 µM),-0.0908,109% (inactive)
C=C1CC/C=C(\C)CC[C@@H]2[C@@H]1CC2(C)C [g-caryophyllene] (10 µM),0.0545,95% (inactive)
C[n+]1cc2c3c(ccc2c2ccc4cc5c(cc4c21)OCO5)OCO3 [sanguinarium-chloride] (10 µM),-0.0249,94.5% (inactive)
O=C(O)C1=C(CSc2nnnn2CS(=O)(=O)O)CS[C@@H]2[C@H](NC(=O)[C@H](O)c3ccccc3)C(=O)N12 [Cefonicid (sodium)] (10 µM),-0.0671,112% (inactive)
CS(=O)(=O)n1cc2c(n1)CN([C@H]1CO[C@H](c3cc(F)ccc3F)[C@@H](N)C1)C2 [omarigliptin] (10 µM),0.198,107% (inactive)
c1ccc(CN(CC2=NCCN2)c2ccccc2)cc1 [antazoline] (10 µM),-0.22,112% (inactive)
Cc1ccc([N+](=O)[O-])cc1O [2-methyl-5-nitrophenol] (10 µM),0.0626,98.5% (inactive)
CCOc1nc2cccc(C(=O)O)c2n1Cc1ccc(-c2ccccc2-c2nnn[nH]2)cc1 [candesartan] (10 µM),0.175,105% (inactive)
COc1ccc([C@@H]2CC(=O)c3c(O)cc(O[C@@H]4O[C@H](CO[C@@H]5O[C@@H](C)[C@H](O)[C@@H](O)[C@H]5O)[C@@H](O)[C@H](O)[C@H]4O)cc3O2)cc1O [hesperidin] (10 µM),-0.132,108% (inactive)
COc1ccc(CN(CCN(C)C)c2ccccn2)cc1 [mepyramine] (10 µM),0.0933,106% (inactive)
CCN(CCCCOC(=O)c1ccc(OC)c(OC)c1)C(C)Cc1ccc(OC)cc1 (centres undefined) [mebeverine] (10 µM),0.178,94.5% (inactive)
CC(=O)OCC(CCn1cnc2cnc(N)nc21)COC(C)=O [famciclovir] (10 µM),0.139,102% (inactive)
CC(N)Cc1ccc(O)cc1 (centres undefined) [hydroxyamphetamine] (10 µM),-0.0633,104% (inactive)
CO[C@H]1C[C@H](O[C@@H]2/C(C)=C/C[C@@H]3C[C@@H](C[C@]4(CC[C@H](C)[C@@H](C5CCCCC5)O4)O3)OC(=O)[C@@H]3C=C(C)/C(=N/O)[C@H]4OC/C(=C\C=C\[C@@H]2C)[C@]43O)O[C@@H](C)[C@@H]1O [selamectin] (10 µM),0.602,71% (inactive)
CN(C)Cc1cccc(N/C(=C2\C(=O)Nc3cc(C(N)=O)ccc32)c2ccccc2)c1 (10 µM),-0.132,120% (inactive)
C[C@]12Cc3c[nH]nc3C[C@@H]1CC[C@@H]1[C@@H]2CC[C@@]2(C)[C@H]1CC[C@]2(C)O [stanozolol] (10 µM),-0.305,110% (inactive)
Cc1ccc(NC(=O)c2ccc(CN3CCN(C)CC3)cc2)cc1Nc1nc(-c2cccnc2)cs1 [masitinib] (10 µM),0.757,43% (active)
Cn1c(=O)c2[nH]cnc2n(C)c1=O [aminophylline] (10 µM),0.187,95% (inactive)
CS(=O)(=O)c1ccc(-c2cnc(N)c(C(=O)Nc3ccccc3)n2)cc1 (10 µM),0.278,87% (inactive)
CN(C(=O)Cc1ccc(Cl)c(Cl)c1)[C@H](CN1CCCC1)c1ccccc1 (10 µM),0.793,21.5% (active)
COc1ccc(C(=O)NCc2ccc(OCCN(C)C)cc2)cc1OC [itopride] (10 µM),0.19,90.5% (inactive)

Compound,morphology score [1],SARS-CoV-2 infection rate [2]
Cc1ccccc1C(=O)c1ccc(Nc2ccc(Br)cc2N)cc1Cl (10 µM),-0.138,102% (inactive)
COc1ccc(-c2c(C)c(C(=O)NN3CCCCC3)nn2-c2ccc(Cl)cc2Cl)cc1 (10 µM),0.154,86% (inactive)
c1cnc2c([O][Ga]([O]c3cccc4cccnc34)[O]c3cccc4cccnc34)cccc2c1 [gallium-triquinolin-8-olate] (10 µM),0.775,16.5% (active)
OC[C@H]1NC[C@@H](O)[C@@H](O)[C@@H]1O [1-deoxymannojirimycin] (10 µM),-0.0915,102% (inactive)
CC(C)(C)OC(=O)N[C@H]1CCCCC/C=C\[C@@H]2C[C@@]2(C(=O)NS(=O)(=O)C2CC2)NC(=O)[C@@H]2C[C@@H](OC(=O)N3Cc4cccc(F)c4C3)CN2C1=O [danoprevir] (10 µM),-0.0154,114% (inactive)
COc1ccccc1OC(=O)C(C)c1ccc(CC(C)C)cc1 (centres undefined) [metoxibutropate] (10 µM),0.217,101% (inactive)
O=C(CCc1ccc(O)cc1)c1c(O)cc(O)cc1O[C@@H]1O[C@H](CO)[C@@H](O)[C@H](O)[C@H]1O [phlorizin] (10 µM),0.166,112% (inactive)
CNC(=O)c1c(I)c(NC(C)=O)c(I)c(C(=O)O)c1I [iothalamic-acid-d3] (10 µM),0.143,104% (inactive)
CCOC(=O)Nc1cc(-c2ccc(C)c(NS(C)(=O)=O)c2)nn2c(C)nnc12 [bromosporine] (10 µM),-0.021,111% (inactive)
O=C(Nc1ccccc1)N[C@H]1C[C@H](C(=O)O)Nc2cc(Cl)cc(Cl)c21 (10 µM),-0.146,106% (inactive)
O=C(NNc1nc2cc(F)ccc2n2cccc12)c1cnccn1 (10 µM),0.0623,105% (inactive)
CNCCCN1c2ccccc2CCc2ccccc21 [desipramine] (10 µM),0.212,81% (inactive)
COc1ccc(Nc2nccc(NCCO)n2)cc1 [cardiogenol-C] (10 µM),0.0849,100% (inactive)
O=c1cc(N2CCOCC2)oc2c(-c3ccccc3)cccc12 (0.833333 µM),0.266,98.5% (inactive)
O=C(Nc1ccccc1)c1ccccc1O [salicylanilide] (10 µM),-0.148,110% (inactive)
CCOC(=O)c1ccc(-c2ccc(OC(=O)N(C)Cc3cccc(-c4ccncc4)c3)cc2)cc1 (10 µM),0.0201,104% (inactive)
COc1cccc(Nc2ncnn3ccc(CN4CC[C@@H](N)[C@H](O)C4)c23)c1 (0.833333 µM),-0.24,112% (inactive)
O=C1NC(=O)[C@@H](c2cn3c4c(cccc24)CCC3)[C@@H]1c1c[nH]c2ccccc12 [tivantinib] (10 µM),-0.141,107% (inactive)
CCOC(CN1CCN(CC(C)C(=O)c2ccccc2)CC1)c1ccccc1 (centres undefined) [eprazinone] (10 µM),0.35,96% (inactive)
C[C@]12COC(=O)C[C@@H]1CC[C@@H]1[C@@H]2CC[C@@]2(C)[C@H]1CC[C@]2(C)O [Oxandrolone] (10 µM),0.0356,112% (inactive)
